The text below walks through data of PubChem BioAssay (NCATS).

Each structure is given as a SMILES string. Results filed as inconclusive are left out. A number with no mark means an inactive call. The call rests on the fitted dose curve; in most records, active means well fitted cell-killing curve with a large enough effect; inconclusive means small, poorly fitted or top-dose-only effect; inactive means flat fitted curve, though single readings scatter.
On the % scale 0 is the no-effect control and ±100 the full control effect.

The nature of this assay: qHTS assay to identify small molecule inhibitors of chordoma cells - UCH-2 (AID 1259356). Conditions: UCH-2 chordoma viability, CellTiter-Glo ATP luminescence, 48 h; series mostly up to 46.1 µM; activity change, negative = inhibition: at the top concentration. From the text:
NIH Chemical Genomics Center [NCGC]
Chordoma is a rare and slow growing tumor that can occur anywhere along the spine, from the base of the skull to the tailbone. Current treatment options for chordoma is surgery and radiation therapy for those who are not candidates for surgery. But chordomas tend to return in the same location or surrounding areas of the original tumor after surgery and/or radiation. Chemotherapy can slow down the progression of the tumor. As chordoma is slow growing, the general cytotoxic agents that kill fast growing cells are ineffective, and some patients have been reported to respond to molecularly targeted drugs.
NCATS Pharmaceutical Collection (NPC) containing approximately 3000 clinically approved and investigational drugs were used to screen at 15 concentrations in a chordoma cell lines, UCH-2, to identify small molecule compounds that can inhibit chordoma cell growth.
NCGC Assay Protocol Summary:
Human chordoma cell line UCH-2 was dispensed at 800 per well in 4uL of culture medium into white solid bottom 1536-well plates (Corning Life Sciences, Corning, NY) using a Multidrop Combi (Thermo Scientific, Waltham, MA) dispenser. The assay plates were incubated at 37 C and 5% CO2 for an overnight, and then 23nL of compounds dissolved in DMSO and positive control were transferred using a Pintool station (Wako, San Diego, CA). Compound treatment was followed by the addition of 1uL of the combination compounds (1uM Auranofin, 500nM each of Camptothecin, Doxorubicin, Rubitecan, and Topotecan) and assay medium to each well of the assay plates using Flying Reagent Dispenser (FRD, Aurora Discovery, San Diego, CA). The assay plates were incubated at 37 C and 5% CO2 for 48hr. Then 5uL of CellTiter-Glo reagent (Promega Corporation, Madison, WI) was added to each well of the assay plates using FRD. After 30min incubation at room temperature, the luminescence signal was quantified using a ViewLux plate reader (PerkinElmer, Shelton, CT).
For `CCOC(=O)Nc1ccc(NCc2ccc(F)cc2)nc1N`, the “activity change, negative = inhibition” value was -6.26%. In the case of `Cn1c(=O)c2c(ncn2C)n(C)c1=O`, the “activity change, negative = inhibition” value is -0.896%. The same measure for `CN(CCOc1ccc(NS(C)(=O)=O)cc1)CCc1ccc(NS(C)(=O)=O)cc1`: 0.244%. On to `CC(COc1ccccc1)N(CCCl)Cc1ccccc1` (stereo not given), for which the “activity change, negative = inhibition” value was 8.62%. Regarding `COc1ccccc1N1CCN(CC(O)COc2cccc3ccccc23)CC1` (stereo not given), the “activity change, negative = inhibition” value is -14.4%. Consider `O=c1[nH]cc(F)c(=O)[nH]1`, for which the “activity change, negative = inhibition” value was 10.2%. On to `CN1CCC(=C2c3ccccc3CC(=O)c3sccc32)CC1`, for which the “activity change, negative = inhibition” value was 6.2%. Take `O=C(CCCN1CCC(O)(c2ccc(Cl)cc2)CC1)c1ccc(F)cc1`: the “activity change, negative = inhibition” value is -9.13%. The same measure for `COC(=O)Nc1nc2ccc(C(=O)c3cccs3)cc2[nH]1`: -23.1%; for `CC(C)NCC(O)COc1ccc(CCOCC2CC2)cc1` (stereo not given): 2.17%. Then `CN1CCC(=C2c3ccccc3C=Cc3ccccc32)CC1`, with 13.9%.

Take `NC12CC3CC(CC(C3)C1)C2`: the “activity change, negative = inhibition” value was -3.64%.

For the compound `Clc1ccc2nsnc2c1NC1=NCCN1`, the “activity change, negative = inhibition” value is 5.43%. Take `Cc1cn([C@H]2C=C[C@@H](CO)O2)c(=O)[nH]c1=O`: the “activity change, negative = inhibition” value is -0.464%. Take `CC(C)C(=O)Nc1ccc([N+](=O)[O-])c(C(F)(F)F)c1`: the “activity change, negative = inhibition” value is -20.7%. The same measure for `CC[N+](CC)(CC)CCOc1cccc(OCC[N+](CC)(CC)CC)c1OCC[N+](CC)(CC)CC`: -5.07%. Then `Cn1cnc2c1c(=O)[nH]c(=O)n2C`, with 0%.

`Nc1c2c(nc3ccccc13)CCCC2`: the “activity change, negative = inhibition” value is 4.73%.

Consider `CCOC(=O)C(C)(C)Oc1ccc(Cl)cc1`, for which the “activity change, negative = inhibition” value was -1.02%. The same measure for `C[C@@H]1CC(=O)NN=C1c1ccc(NN=C(C#N)C#N)cc1`: 4.53%. The same measure for `CC(C)(C)C(=O)Oc1ccc(S(=O)(=O)Nc2ccccc2C(=O)NCC(=O)O)cc1`: -19.3%; for `O=C(c1ccc(F)cc1)C1CCN(CCn2c(=O)[nH]c3ccccc3c2=O)CC1`: 18.2%. Consider `CN1C(C(=O)Nc2ccccn2)=C(O)c2ccccc2S1(=O)=O`, for which the “activity change, negative = inhibition” value is 8.41% [at 20.6 µM]. Then `NC(=O)OCC(COC(N)=O)c1ccccc1`, with 7.78%. The same measure for `NS(=O)(=O)c1cc2c(cc1Cl)NCNS2(=O)=O`: 14%; for `CC1COc2c(N3CCN(C)CC3)c(F)cc3c(=O)c(C(=O)O)cn1c23` (stereo not given): -2.69%.

With `Clc1ccc2c(c1)C(N1CCNCC1)=Nc1ccccc1O2`, the “activity change, negative = inhibition” value is 5.2%. Then `CC(C)(Oc1ccc(C2CC2(Cl)Cl)cc1)C(=O)O` (stereo not given), with 2.3%. As for `Cc1cc(C(C)(C)C)c(O)c(C)c1CC1=NCCN1`, the “activity change, negative = inhibition” value was -3.03%. Then `O=C1N(c2ccccc2)c2ccccc2C1(Cc1ccncc1)Cc1ccncc1`, with 2.57%; and `CN(C)C(=N)N=C(N)N`, with 0.996% [at 20.6 µM]; and `CN(C)CCOC(c1ccccc1)c1ccccc1`, with 17.5%. The same measure for `Cc1ccccc1N1C(=O)c2cc(S(N)(=O)=O)c(Cl)cc2NC1C` (stereo not given): -6.17%; for `Cc1cnc(C(=O)NCCc2ccc(S(=O)(=O)NC(=O)NC3CCCCC3)cc2)cn1`: 4.83%. Then `COc1cc2nc(N(C)CCCNC(=O)C3CCCO3)nc(N)c2cc1OC` (stereo not given), with 6.56% [at 20.6 µM]; and `Nc1nnc(-c2cccc(Cl)c2Cl)c(N)n1`, with 1.24%; and `COc1ccccc1OCC(O)CN1CCN(CC(=O)Nc2c(C)cccc2C)CC1` (stereo not given), with 0.57%. As to `NC(=O)NO`, the “activity change, negative = inhibition” value is 3.39%. With `CN1CCN(C2=Nc3cc(Cl)ccc3Nc3ccccc32)CC1`, the “activity change, negative = inhibition” value is 5.2%. Then `CC(C)NCC(O)c1ccc(O)c(O)c1` (stereo not given), with -2.15%.
